Compound activity (PubChem BioAssay)
T cruzi growth-1 = T. cruzi intracellular proliferation inhibitors, primary screen, cell-based, beta-gal Tulahuen parasites, NIH3T3 host, luminescence. T. cruzi beta-gal in NIH3T3, GalScreen luminescence, 90 h. inhibition, % at 8.34 µM. 77,000 tested, 5.9% active. AID 624255, 2012;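 active = mean inhibition above about 93%, with at least 55% of replicates each passing it, limit read from the data, passing the limit was not always enough; inconclusive = only one of those two conditions holds; inactive = neither condition holds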
C diff growth = C. difficile growth inhibitors, primary screen, HTS. Clostridium difficile clinical isolate growth, OD600, 24 h; hits give low values. growth activity, negative = inhibition, % at 16 µg/mL (by protocol). 86,000 tested, 0.25% active. AID 1259249, 2017;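 active = mean growth activity at or below -80% and every replicate also at or below -80%; inconclusive = mean at or below -80% but some replicate above -80%; inactive = mean growth activity above -80%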
Pf Dd2 inh = P. falciparum Dd2 growth inhibitors, primary screen, SYBR Green fluorescence, single dose replicates | 72 h; hits give low values | activity change, % at 10 µM | 94,000 tested, 2.3% active | AID 1159554, 2015; in the data active = activity change below about -80%; inconclusive = no clear call, values can overlap the other calls
T cruzi growth-2 = T. cruzi intracellular proliferation inhibitors, confirmation, cell-based, NIH3T3 host, beta-gal parasite, luminescence, cherry-pick; shares compounds with T cruzi growth-1; T. cruzi beta-gal in NIH3T3, GalScreen luminescence, 90 h; inhibition, % at 8.35 µM; 5,600 tested, 72% active;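 active = mean replicate inhibition above about 95% and at least 55% of replicates individually reaching it, limit read from the data; inconclusive = only one of the two criteria is met; inactive = neither criterion is met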
T cruzi growth-3 = inhibitors of intracellular T. cruzi replication, confirmation, NIH3T3 host cells, beta-gal parasites, cherry-pick, set 2; shares compounds with T cruzi growth-1; T. cruzi beta-gal in NIH3T3, GalScreen luminescence, 90 h; inhibition, % at 2.09 µM; 5,600 tested, 21% active; AID 651740, 2012;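 active = mean inhibition above about 95%, with at least 55% of replicates also reaching it, limit read from the data; inconclusive = meets just one of the two conditions; inactive = meets neither condition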
NIH3T3 tox = cytotoxicity in mouse NIH/3T3 fibroblasts, confirmation, cytotoxicity control for T. cruzi proliferation inhibitor project, cell-based, cherry-pick, single point; 5,600 tested, 14% active; AID 651742, 2012; NIH/3T3 viability, CellTiter-Glo ATP luminescence, 90 h; cytotoxicity (signal decrease), % at 8.35 µM; shares compounds with T cruzi growth-1;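 active = mean signal decrease across replicates above about 35% based on untreated-well scatter, with enough replicates individually passing, limit read from the data; inconclusive = no rule stated though some were filed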
NIH3T3 tox 2 = NIH/3T3 fibroblast cytotoxicity, confirmation, cytotoxicity control, cell-based, cherry-pick, single point, set 2. inhibition, % at 24.9 µM. NIH/3T3 viability, CellTiter-Glo ATP luminescence, 90 h. 5,600 tested, 56% active. shares compounds with T cruzi growth-1;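 active = mean loss of cell viability signal at or above a set limit, and enough replicates individually reaching it; inconclusive = meets only the mean limit or only the replicate share; inactive = meets neither condition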
Numbers stand for hits; - = inactive; ? = inconclusive; . = no result given; ! = not active in a repeat. Compounds with a hit are over-represented: about 6.7% of the library has one in this group of screens.

SMILES	T cruzi growth-1	C diff growth	Pf Dd2 inh	T cruzi growth-2	T cruzi growth-3	NIH3T3 tox	NIH3T3 tox 2
O=S(=O)(c1ccccc1)N1CCCCN2[C@H](CO)[C@H](c3ccc(C#Cc4ccccc4)cc3)[C@@H]2C1	-	-	-	.	.	.	.
COc1ccccc1CNC(=O)C[C@H]1C[C@@H]2c3cc(NS(=O)(=O)c4ccc(F)cc4)ccc3O[C@@H]2[C@H](CO)O1	-	-	-	.	.	.	.
O=C(CCN1CCCCC1)NCC[C@@H]1CC[C@H](NC(=O)C2CCC2)[C@@H](CO)O1	.	-	-	.	.	.	.
COc1ccc(NC(=O)Nc2ccc3c(c2)C(=O)N([C@H](C)CO)C[C@@H](C)[C@@H](CN(C)S(=O)(=O)c2ccc(Cl)cc2)OCCCC[C@@H](C)O3)cc1	.	-	-	.	.	.	.
COc1ccccc1C#Cc1ccc([C@H]2[C@@H](C#N)N(C(=O)C3CCC3)[C@@H]2CO)cc1	?	-	-	106	108	-	96
C[C@H](CO)N1C[C@H](C)[C@H](CN(C)Cc2ccncc2)Oc2c(NC(=O)Nc3ccc4c(c3)OCO4)cccc2C1=O	-	-	-	.	.	.	.
Cc1ccc(S(=O)(=O)N(C)C[C@@H]2OCCCC[C@@H](C)Oc3ccc(NC(=O)Nc4cccc5ccccc45)cc3C(=O)N([C@H](C)CO)C[C@@H]2C)cc1	.	-	-	.	.	.	.
C[C@@H]1CCCCO[C@H](CN(C)Cc2ccc(C(=O)O)cc2)[C@H](C)CN([C@H](C)CO)C(=O)c2cc(NC(=O)Nc3cccc4ccccc34)ccc2O1	-	-	-	.	.	.	.
C[C@@H]1CCCCO[C@H](CN(C)C(=O)NC2CCCCC2)[C@H](C)CN([C@H](C)CO)C(=O)c2cc(NS(=O)(=O)c3ccccc3)ccc2O1	105.6	-	?	-	-	-	-
C[C@@H]1CN([C@@H](C)CO)C(=O)c2cc(NC(=O)c3ccccc3)ccc2O[C@@H](C)CCCCO[C@H]1CN(C)C(=O)c1ccncc1	-	-	-	.	.	.	.
C[C@@H]1CCCCO[C@@H](CN(C)Cc2ccc(C(F)(F)F)cc2)[C@H](C)CN([C@H](C)CO)C(=O)c2cc(NC(=O)Nc3cccc4ccccc34)ccc2O1	?	-	-	105	115	-	-
Cc1noc(C)c1S(=O)(=O)N(C)C[C@H]1OCCCC[C@H](C)Oc2ccc(NC(=O)Nc3cccc4ccccc34)cc2C(=O)N([C@@H](C)CO)C[C@@H]1C	100	-	-85	109	?	-	54
CCCNC(=O)N(C)C[C@H]1Oc2ncc(C#Cc3ccccc3F)cc2C(=O)N([C@H](C)CO)C[C@H]1C	-	-	-	.	.	.	.
C[C@@H]1CN([C@H](C)CO)C(=O)c2cc(C#CCN(C)C)cnc2O[C@@H]1CN(C)Cc1ccc(-c2ccccc2)cc1	-	-	.	.	.	.	.
C[C@@H]1CCCCO[C@@H](CN(C)C(=O)Nc2ccc(C(F)(F)F)cc2)[C@H](C)CN([C@@H](C)CO)C(=O)c2cc(NC(=O)Nc3ccc(C(F)(F)F)cc3)ccc2O1	115.7	-	-	99.0	113.0	-	-
O=C(c1ccc(F)cc1)N1CCCCN2[C@H](CO)[C@H](c3ccc(-c4ccccc4)cc3)[C@@H]2C1	-	-	-	.	.	.	.
C[C@H]1CN([C@@H](C)CO)C(=O)Cc2cc(NC(=O)Nc3cccc4ccccc34)ccc2O[C@@H]1CN(C)CC1CCCCC1	-	-	-	.	.	.	.
CN1c2ccc(-c3ccc(F)cc3)cc2[C@H]2[C@H](CCN2C(=O)C2CCOCC2)[C@@H]1CO	102	-	-	104	-	-	-
CN1C(=O)c2cc(NC(=O)c3ccc(F)cc3)ccc2OC[C@H]2O[C@@H](CC(=O)N3CCOCC3)CC[C@@H]21	-	-	-	.	.	.	.
COCCNC(=O)[C@H]1[C@H](CO)[C@H]2Cn3c(ccc(-c4ccc(OC)cc4)c3=O)[C@@H]1N2C(=O)NC(C)C	100	-	-	-	-	-	-
CN(C)CC(=O)N1C[C@@H]2[C@H](c3ccccc31)[C@H](CO)N2Cc1cc(F)ccc1F	-	-	-	.	.	.	.
C[C@@H]1CN([C@@H](C)CO)C(=O)Cc2cc(NC(=O)Cn3cnnn3)ccc2O[C@H]1CN(C)S(=O)(=O)c1ccc(F)cc1	-	-	-	.	.	.	.
COc1cccc(-c2ccc([C@@H]3[C@@H](CO)N4CCCCN(C(=O)NC(C)C)C[C@H]34)cc2)c1	-	-	-	.	.	.	.
COc1ccc2c3c(n(C)c2c1)[C@H](CO)N(C(=O)c1cccnc1)CC31CCN(S(=O)(=O)c2ccccc2)CC1	.	-	-	.	.	.	.
C[C@@H]1CCCCO[C@@H](CN(C)C(=O)Nc2ccc(C(F)(F)F)cc2)[C@H](C)CN([C@H](C)CO)C(=O)c2cc(NC(=O)Nc3ccc(F)cc3)ccc2O1	-	-	-	.	.	.	.
SMILES	T cruzi growth-1	C diff growth	Pf Dd2 inh	T cruzi growth-2	T cruzi growth-3	NIH3T3 tox	NIH3T3 tox 2
C[C@H]1CN([C@@H](C)CO)C(=O)Cc2cc(NS(=O)(=O)c3ccc(Cl)cc3)ccc2O[C@@H]1CN(C)Cc1ccc2c(c1)OCO2	107	-	-	98	-	-	-
CCCNC(=O)N[C@@H]1C=C[C@@H](CC(=O)NC2CCCCC2)O[C@H]1CO	-	.	-	.	.	.	.
CNC[C@@H]1Oc2ccc(NC(=O)Cn3cnnn3)cc2CC(=O)N([C@@H](C)CO)C[C@@H]1C	.	.	-	.	.	.	.
COc1ccccc1-c1ccc([C@@H]2[C@@H](CO)N(C(=O)C3CC3)[C@H]2C#N)cc1	105.4	-	-	-	-	-	-
C[C@@H]1CCCCO[C@@H](CN(C)Cc2ccc(C(F)(F)F)cc2)[C@H](C)CN([C@@H](C)CO)C(=O)c2cc(NC(=O)Nc3cccc4ccccc34)ccc2O1	123	-	-	111	110	-	-
CCCC(=O)N1CC2(CCN(C(=O)CC3CC3)CC2)c2c(n(C)c3cc(OC)ccc23)[C@H]1CO	.	.	-	.	.	.	.
C[C@@H]1CN([C@@H](C)CO)C(=O)c2cc(NC(=O)Cc3ccccc3)ccc2O[C@@H](C)CCCCO[C@H]1CN(C)S(=O)(=O)c1cccs1	-	-	-	.	.	.	.
CC(C)(C)[S@](=O)N1Cc2cc(C(=O)N[C@H]3CCN(Cc4ccccc4)C3)nc(-c3cccc(-c4cccnc4)c3)c2[C@@H]1CCO	.	-	-	.	.	.	.
C[C@@H]1CN([C@H](C)CO)C(=O)c2cc(NS(=O)(=O)c3ccc(Cl)cc3)ccc2O[C@@H](C)CCCCO[C@H]1CN(C)Cc1ccc2c(c1)OCO2	106!	.	-	97	107	-	104
COc1ccccc1NC(=O)N1C[C@@H]2[C@H](c3ccccc31)[C@@H](CO)N2C(=O)c1ccccc1	-	-	-	.	.	.	.
CC(C)NC(=O)Nc1ccc2c(c1)C(=O)N([C@H](C)CO)C[C@@H](C)[C@@H](CN(C)Cc1ccccc1)OCCCC[C@@H](C)O2	-	-	-	.	.	.	.
COc1ccc(S(=O)(=O)N(C)C[C@H]2OCCCC[C@@H](C)Oc3ccc(NC(=O)Cc4ccccc4)cc3C(=O)N([C@@H](C)CO)C[C@H]2C)cc1	-	-	-	.	.	.	.
